High-throughput results (PubChem BioAssay)
This excerpt belongs to a sample that is enriched for hits.
GIRK2 activator = GIRK2 channel activators by thallium flux; P48051; HEK293 GIRK2/NPY4 cells, thallium flux fluorescence; activation (% efficacy), % for hits at 37.5 µM; 34,000 tested, under 10 active;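 active means primary screen hit, no activity in plain HEK293 cells, and in GIRK2-only cells above 5% efficacy rising with concentration; inactive means the rest, including fluorescent compounds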;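 further: efficacy is normalized control-subtracted fluorescence 15 s after thallium addition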
Target sequence (P48051 whole entry, looked up): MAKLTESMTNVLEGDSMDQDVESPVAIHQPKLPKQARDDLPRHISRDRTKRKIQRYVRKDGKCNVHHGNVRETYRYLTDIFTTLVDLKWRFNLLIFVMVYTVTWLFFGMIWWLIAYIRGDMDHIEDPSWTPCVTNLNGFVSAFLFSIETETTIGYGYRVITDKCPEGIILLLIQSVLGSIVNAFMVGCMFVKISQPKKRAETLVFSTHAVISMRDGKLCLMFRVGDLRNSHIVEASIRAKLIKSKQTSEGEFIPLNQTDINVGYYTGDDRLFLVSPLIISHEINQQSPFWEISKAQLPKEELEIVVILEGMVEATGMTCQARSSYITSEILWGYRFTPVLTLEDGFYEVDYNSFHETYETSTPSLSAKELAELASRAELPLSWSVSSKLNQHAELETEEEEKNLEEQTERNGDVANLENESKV
AMPAR-TARP mod = modulates AMPAR-stargazin complexes. HEK293 GluA2+stargazin, membrane potential dye (FDSS), glutamate EC50; hits were called plate by plate, in both directions. calls only at 30 µM. O88602+P19491. 3.5% of 40,000 active;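 active means any of four per-well response measures lying three or more SD from its plate-wide compound average, in either direction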
Numbers without * were called inactive.

COc1ccc(Cl)cc1S(=O)(=O)Nc1ccc2c(c1)N(C(=O)C(C)(C)C)CC2 was read as GIRK2 activator inactive and AMPAR-TARP mod active.
O=C(CSc1ncc(S(=O)(=O)c2ccc(Br)cc2)c(=O)[nH]1)Nc1ccccc1F was read as AMPAR-TARP mod active.
CCOC(=O)C1CCN(C(=O)C2(c3cccs3)CCOCC2)CC1 was read as GIRK2 activator inactive and AMPAR-TARP mod inactive.
CCS(=O)(=O)c1ccc(C(=O)Nc2sc(C(=O)OC)c(C)c2C#N)cc1 was read as GIRK2 activator inactive and AMPAR-TARP mod active.
For COc1ccccc1NC(=O)CSc1ccc(NC(=O)c2cccs2)nn1 the results were GIRK2 activator inactive and AMPAR-TARP mod inactive.
Screening O=C(NCc1cccs1)C(=O)NCC(c1ccco1)N1CCOCC1 (centres undefined) returned GIRK2 activator inactive and AMPAR-TARP mod inactive.
`O=C(Nc1cccc(-c2cnc3n2CCC3)c1)c1cc(-c2ccco2)on1` gave GIRK2 activator inactive and AMPAR-TARP mod active.
Screening O=C(Nc1nnc(Cc2cccs2)o1)c1cc2ccccc2oc1=O returned GIRK2 activator inactive and AMPAR-TARP mod active.
For COc1ccccc1-c1cnn2c(N3CCN(CCO)CC3)cc(C)nc12 the results were GIRK2 activator inactive and AMPAR-TARP mod inactive.
Cc1cc(C)n(-c2ccc(=O)n(CCNC(=O)Cc3cccs3)n2)n1 was read as GIRK2 activator inactive.
O=S(=O)(c1cccs1)N1CCN(Cc2nnnn2-c2ccc(Cl)cc2)CC1 was read as GIRK2 activator inactive and AMPAR-TARP mod inactive.
For COc1ccc(Cl)cc1NC(=O)Cn1ncn2nc3c(c2c1=O)CCCC3 the results were GIRK2 activator inactive and AMPAR-TARP mod active.
Screening COCCCNC(=O)c1cc(-c2ccc(OC)cc2)nc2c1c(C)nn2C1CCS(=O)(=O)C1 (centres undefined) returned GIRK2 activator inactive and AMPAR-TARP mod inactive.
Screening CCCCn1c(NCCCN2CCOCC2)nc2c1c(=O)[nH]c(=O)n2C returned GIRK2 activator inactive and AMPAR-TARP mod inactive.
For Cc1ccc(-n2ccnc2N2CCN(C(=O)c3ccc4ccccc4c3)CC2)cc1 the results were GIRK2 activator inactive and AMPAR-TARP mod inactive.
For COc1ccc(C(=O)NCCn2nc(-c3ccncc3)ccc2=O)cc1OC the results were GIRK2 activator inactive.
COc1ccc(S(=O)(=O)N2CCC(C(=O)Nc3nc(-c4ccc(Cl)cc4)cs3)CC2)cc1 was read as GIRK2 activator inactive and AMPAR-TARP mod inactive.
`COc1cc(OC)cc(-c2nnc(NC(=O)c3ccc(OC)c(OC)c3)o2)c1` gave AMPAR-TARP mod inactive.
`COC(=O)c1c(NC(=O)c2ccno2)sc2c1CCN(Cc1ccccc1)C2` gave GIRK2 activator inactive.
For CC1=NN(c2ccccc2)C(=O)C1C(=O)c1ccc(Br)o1 (centres undefined) the results were GIRK2 activator inactive and AMPAR-TARP mod active.
Screening Cc1ccc(-n2ccnc2N2CCN(C(=O)CCCc3ccccc3)CC2)cc1 returned GIRK2 activator inactive and AMPAR-TARP mod active.
Screening O=C(NCCC(O)c1ccco1)Nc1ccc2c(c1)OCO2 (centres undefined) returned GIRK2 activator inactive and AMPAR-TARP mod inactive.
`Cc1ccc(CNC(=O)Cn2cnc(-c3ccc(C)cc3)cc2=O)cc1` gave GIRK2 activator inactive and AMPAR-TARP mod inactive.
Cc1nnc2ccc(N3CCN(S(=O)(=O)c4ccc(Cl)c(Cl)c4)CC3)nn12 was read as GIRK2 activator inactive and AMPAR-TARP mod inactive.
`Cc1ccc(S(=O)(=O)NCCn2nc(C)c(Cl)c2C)c(C)c1` gave GIRK2 activator inactive and AMPAR-TARP mod active.
COc1ccc(S(=O)(=O)NCCc2ccc(N(C)C)cc2)cc1Cl was read as AMPAR-TARP mod active.
`O=C1NC(=S)N/C1=C/c1ccc(N2CCCC2)c(F)c1` gave AMPAR-TARP mod inactive.
Screening CCOC(=O)N1CCN(C(=O)CSc2ccnc3c2c(=O)n(C)c(=O)n3C)CC1 returned AMPAR-TARP mod active.
COc1cc(NC(=O)Oc2ccccc2)ccc1N1CCCC1=O was read as GIRK2 activator inactive and AMPAR-TARP mod inactive.
Cc1nn(C2CCS(=O)(=O)C2)c2nc(-c3ccccc3)cc(C(=O)NCCCN3CCCC3=O)c12 (centres undefined) was read as GIRK2 activator inactive and AMPAR-TARP mod inactive.
For O=C1CC(NC(=O)CSc2ccc(F)cc2)CN1 (centres undefined) the results were GIRK2 activator inactive.
Screening N#Cc1ccccc1Cn1c(=O)n(CCCC(=O)NCc2ccccc2)c(=O)c2sccc21 returned GIRK2 activator inactive and AMPAR-TARP mod inactive.
Screening N#CCOc1ccc2c(c1)O/C(=C\c1c(F)cccc1Cl)C2=O returned AMPAR-TARP mod inactive.
`O=S(=O)(NCCC(O)c1cccs1)c1cccc(C(F)(F)F)c1` (centres undefined) gave GIRK2 activator inactive and AMPAR-TARP mod inactive.
